From PubChem BioAssay
The list is a sample of the results.
aSyn 5UTR act = Activators via SNCA 5'UTR binding, MLPCN; alpha-synuclein 5'UTR reporter, activators screen; activity score, % (tested at 7.5 µM), hits read low; actives 7.1% (n = 300,000); in the data active = activity score below about -60%
Of the large screens only hits and unclear results are named; the others gave an inactive call.

COc1cc(Cl)ccc1OCc1cc(C(=O)NC(C)Cc2cnccn2)no1 (configuration not stated)	aSyn 5UTR act -145.2
Cc1cnc(C(=O)Nc2ccccc2F)cn1	aSyn 5UTR act -91
COc1ccc(N2CCN(S(=O)(=O)CCNC(=O)Cc3ccc([N+](=O)[O-])cc3)CC2)cc1	none
Cc1cc(C)nc(NC(=O)/C=C/c2ccc(Cl)cc2Cl)c1	aSyn 5UTR act -129
Nc1[nH]n2c(=O)cc(-c3ccccc3)nc2c1N=Nc1ccccc1	none
Nc1nc(COc2ccc3ccccc3c2)cs1	aSyn 5UTR act -79
Cc1cc(/C=C2/NC(=O)N(c3ccccc3)C2=O)c(C)n1-c1cccnc1	aSyn 5UTR act -149
O=C(Nc1ccc(N2CCCC2)cc1)c1ccc2ccccc2c1	aSyn 5UTR act -143
O=C(Oc1ccc(-c2cnc3ccccc3n2)cc1)c1ccc(Br)o1	aSyn 5UTR act -117
CCNC(=O)CCCOc1ccc(Cl)cc1Cl	aSyn 5UTR act -82
Cc1ccc(Nc2cc(C)c3c(O)cccc3n2)cc1C	aSyn 5UTR act -117.6
COc1ccc(N/C=C2/Sc3ccccc3NC2=O)cc1	aSyn 5UTR act -147.9
NNC(=O)c1ccc2nc(-c3ccc(Br)cc3)cn2c1	aSyn 5UTR act -154
Cc1nnsc1S(=O)c1ccc(Cl)c(Cl)c1 (configuration not stated)	aSyn 5UTR act -89
O=C(c1cc(-c2ccc(Br)cc2)on1)N1CCCCCC1	aSyn 5UTR act -145
COc1cccc(C(=O)NCCS(=O)(=O)NCCc2ccccc2)c1	aSyn 5UTR act -75
CCOC(=O)c1cc(=O)n2c(nc3ccccc32)[nH]1	aSyn 5UTR act -99
C/C(=N\Nc1nc2c(s1)CCCC2)c1ccc(Cl)cc1	aSyn 5UTR act -100
CC1CCN(Cc2c(C(=O)N/N=C/c3cc(Br)ccc3O)nnn2-c2nonc2N)CC1	none
Cc1ccc(C(=O)OCC(=O)c2cc(C)n(CC3CCCO3)c2C)cc1 (configuration not stated)	aSyn 5UTR act -160.7
CCOC(=O)c1cnc(SCc2ccc(C)cc2)nc1N	aSyn 5UTR act -179.4
CS(=O)(=O)N1CCN(c2ccc(NC(=O)c3ccc(Br)o3)cc2)CC1	aSyn 5UTR act -123.4
CCCCC(=O)Nc1nc2ccc(C(=O)OC)cc2s1	aSyn 5UTR act -114
CN1c2ccsc2/C(=N/Nc2ccc(F)cc2)CS1(=O)=O	aSyn 5UTR act -187
CC(=O)n1nc(-c2ccc(Cl)cc2)nc1NCc1ccco1	aSyn 5UTR act -117.2
Cc1cc(C)cc(N(C(=O)c2cc3ccccc3oc2=O)C2C=CS(=O)(=O)C2)c1 (configuration not stated)	aSyn 5UTR act -126
Cn1cc(C(=O)N/N=C/c2cccs2)c2ccccc21	aSyn 5UTR act -181.0
CSc1ccccc1NC(=O)c1noc2c1CCC2	aSyn 5UTR act -103.3
Cc1cc(C)nc(Nc2n[nH]c(-c3ccc(C(C)(C)C)cc3)n2)n1	aSyn 5UTR act -129.5
CCOC(=O)c1sc(NC(=O)c2ccc3ncsc3c2)nc1C	aSyn 5UTR act -89
COc1cc2ccccc2cc1C(=O)Nc1ccc(C)cn1	aSyn 5UTR act -87
Cc1nc2ccccc2c(=O)n1/N=C/c1ccc([N+](=O)[O-])o1	aSyn 5UTR act -64
O=C(NC(=S)Nc1nc2ccc(F)cc2s1)c1ccco1	aSyn 5UTR act -170.7
O=c1oc(Nc2ccccc2Cl)nc2ccccc12	aSyn 5UTR act -90.6
Cc1ccc(-n2ncc3c(SCc4ccccc4)ncnc32)cc1	aSyn 5UTR act -180
Cc1ccc(/C=C2\SC(=S)N(CCCC(=O)Nc3ccccn3)C2=O)cc1	none
CCOc1ccc(OCc2cccc(C(=O)Nc3ccc(CN4CCCCC4)cc3)c2)cc1	none
O=c1c2ccccc2nc2ccc(NCc3cccs3)nn12	aSyn 5UTR act -163.9
S=c1[nH]nc(Cn2c(-c3ccccn3)nc3ccccc32)n1-c1ccc2c(c1)OCCO2	aSyn 5UTR act -75.3
Cc1cccc(NC(=O)/C(C#N)=C/c2ccccc2O)n1	aSyn 5UTR act -140
CSc1nnc(-c2cc3c(s2)-c2ccccc2CC3)o1	aSyn 5UTR act -169
O=C(COc1ccc(Br)cc1Cl)NC(=S)Nc1ccccn1	aSyn 5UTR act -100
Cc1cc(C(=O)NCCC2=CCCCC2)ccc1[N+](=O)[O-]	aSyn 5UTR act -121
CCCc1cc(C(=O)Nc2cc(Cl)ccc2O)no1	aSyn 5UTR act -162.3
Cc1ccsc1/C=N/Nc1nc(=O)[nH]nc1C	aSyn 5UTR act -85
O=C(O)c1ccc2cc(-c3ccccc3)[nH]c2c1	none
CCOC(=O)N1CCN(c2nc(-c3ccc(OC)cc3)no2)CC1	aSyn 5UTR act -88
CCOC(=O)c1cnn(-c2ncnc3sc4c(c23)CCC4)c1N	aSyn 5UTR act -75
COc1ccc2oc(=O)c(C(=O)Nc3cccc(C(C)=O)c3)cc2c1	aSyn 5UTR act -82
S=c1nc(-c2ccc(Br)cc2)oc2c1CCCC2	aSyn 5UTR act -184
CC1Cc2ccccc2N1C(=O)CSc1ncc(-c2ccc(F)cc2)n1C (configuration not stated)	aSyn 5UTR act -126
N#Cc1cc2c(N)c(C(=O)Nc3ccccc3)sc2nc1N	aSyn 5UTR act -124
O=C1C2C3C=CC(C3)C2C(=O)N1/N=C/c1cn(Cc2ccccc2)c2ccccc12 (configuration not stated)	none
COC(=O)c1ccc(/C=C2\Oc3ccccc3NC2=O)cc1	aSyn 5UTR act -109.8
C/C(=N\Nc1nccnc1Cl)c1ccc(O)c(C)c1	aSyn 5UTR act -180
CCCCCC(=O)N/N=C(\C)c1ccccn1	none
COc1ccc(-c2csc(-n3ncc(C(=O)O)c3C(F)(F)F)n2)cc1	aSyn 5UTR act -76
CC(=O)Oc1ccc(Cl)cc1/C=C/c1cc(OC(C)=O)c2ccccc2n1	aSyn 5UTR act -138
CCOc1ccccc1NC(=O)c1cccc(NC(=O)c2ccco2)c1	aSyn 5UTR act -185
CCCN(CCC)CCNC(=O)c1cc2c(-c3ccccc3F)nn(C)c2s1	aSyn 5UTR act -62
Nc1ccc(-c2nc3ccc([N+](=O)[O-])cc3[nH]2)cc1	aSyn 5UTR act -84
COc1ccc(Cn2c(C3CC3)nc3ccc(NC(=O)c4ccco4)cc3c2=O)cc1	aSyn 5UTR act -152
COc1ccc(-n2nc([N+](=O)[O-])c(=NCc3cccnc3)n2O)cc1	aSyn 5UTR act -121
Cc1ccc(OCc2csc(N)n2)cc1	aSyn 5UTR act -107.6
COc1ccc(C(=O)C(CN2CCOCC2)c2ccccc2)cc1 (configuration not stated)	aSyn 5UTR act -80
CCOC(=O)c1sc(-c2ccc(C)cc2)c(C#N)c1C	aSyn 5UTR act -64.9
COC(=O)c1ccnc(SCC(=O)c2ccccc2)c1	aSyn 5UTR act -117
Cc1ccc(-c2csc(NC(=O)/C=C/c3ccco3)c2C(=O)O)cc1	aSyn 5UTR act -79
COc1ccc(Cc2nc3ccc(C(=O)N4CCOCC4)cc3o2)cc1	aSyn 5UTR act -125
CC(C)(C)c1cc(C(=O)N/N=C/c2ccccc2O)n(-c2ccccc2)n1	none
O=C(Nc1ccc(-c2nc3ccccc3s2)c(OC(=O)c2ccccc2)c1)c1ccccc1	aSyn 5UTR act -175.0
CN(C)S(=O)(=O)c1ccc2nc(NC(=O)c3cccnc3)sc2c1	aSyn 5UTR act -68.4
Cn1cc(C(=O)N/N=C/c2ccc3c(c2)OCO3)c2ccccc21	aSyn 5UTR act -275.8
COc1cccc(NC(=O)COc2ccccc2C(N)=O)c1	aSyn 5UTR act -75
CCOc1ccc(-c2cc(C(=O)N3CCN(C)CC3)c3ccccc3n2)cc1	aSyn 5UTR act -136
O=C(Nc1ccccc1F)c1ccc(Cn2cc(Cl)cn2)cc1	aSyn 5UTR act -84.2
CC(=O)c1cccc(NC(=S)NC(=O)c2ccccc2C)c1	aSyn 5UTR act -64
Cc1ccccc1C(=O)O/N=C(\N)c1cccc([N+](=O)[O-])c1	aSyn 5UTR act -275
CCC(C)Nc1nc(-c2ccc3c(c2)NC(=O)CO3)cs1 (configuration not stated)	aSyn 5UTR act -112
O=S(=O)(c1cccs1)N1CCCc2cccc(O)c21	aSyn 5UTR act -82.4
O=C(Nc1ccc(SC(F)F)cc1)c1ccc(F)cc1	aSyn 5UTR act -162.8
CC1CCN(C(=O)c2cc(-c3ccco3)on2)CC1	aSyn 5UTR act -139.9
